What all share (assay): NCI-60 one-dose screen, 48 h (100 = growth as untreated, 0 = no growth, -100 = all killed)
Common to all, as to conditions: 10 µM

Assay [1] concerns DU-145 prostate.
Assay [2] concerns K-562 leukemia.
The subject of assay [3] is MALME-3M melanoma.
Assay [4] deals with MDA-MB-231 breast.
Assay [5] has as its system RXF 393 renal.
Assay [6] has as its system SF-268 CNS.
The subject of assay [7] is SF-295 CNS.
The subject of assay [8] is SF-539 CNS.
In assay [9] the test system is UACC-257 melanoma.
For assay [10], the system named is M14 melanoma.

The structures appear in SMILES notation. Compounds without any hit were thinned out: in the full panel of roughly 83,000, 20% have a hit.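 Interpretation: 100, growth as untreated; towards 0, rising growth inhibition; 0, no net growth; 0 to -100, cell death. Compounds scoring below 10 were considered active.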 A number with no mark means an inactive call. Activity calls are given as the source filed them. Where a SMILES comes first, the peptide text is derived from it. Bridges are numbered along the chain shown (N, C = ends). [ ]: non-standard residue; d: D form. The star is where a group is joined. ξ: configuration not given here. ξNMePhe(4-NMe2) = CNC(Cc1ccc(N(C)C)cc1)C(=O)O; Picolinoyl(3-OH) = O=C(c1ncccc1O)*; ξPip(4-oxo) = O=C1CCNC(C(=O)O)C1; Phg = N[CH](C(=O)O)c1ccccc1; Abu = CC[CH](N)C(=O)O

On to `COC1=CC(=O)c2nc(Cl)ccc2C1=O`, for which the growth is 63% in assay [1]; 0.0099% (active) in assay [2]; 130% in [3]; -25.5% (active) in assay [4]; -53.9% (active) in [5]; 63.6% in assay [6]. Moreover, the growth is 115% in [7], 88.3% in assay [8], -30.9% (active) in assay [9] and -5.38% (active) in assay [10].

Consider `Nc1nc(OCc2ccccc2)c2[nH]cnc2n1`, for which the growth in assay [1] is 99.2%; in assay [2] it was 80.4%; in assay [3], 98.3%; in assay [4], 97.9%; in assay [5], 98.8%; in [6], 109%. For the same compound, the growth in assay [7] was 96.8%; in [8], 89.7%; in [9] it was 97.8%; in [10] it was 90.6%.

On to `CCOC(=O)CCCS(C)(=O)=O`, for which the growth was 117% in assay [1]; 113% in assay [2]; 105% in [3]; 99% in assay [4]; 113% in assay [5]; 108% in [6]. In addition, the values for the growth in [7], in assay [8] and in [9] were 117%, 97.7% and 108%, respectively.

Consider `CC(=O)OCC1=CC2OC(=O)C3=COC(OC4OC(CO)C(O)C(O)C4O)C1C32` (stereo unspecified), for which the growth in assay [1] is 114%; in assay [2], 121%; in [3], 96.5%; in [4], 113%; in assay [5] it was 36.8%; in [6], 120%. Further, the results for the growth in assay [7], in assay [8] and in assay [9] were 112%, 109% and 102%, respectively.

As for `CCC1NC(=O)C(NC(=O)c2ncccc2O)C(C)OC(=O)C(c2ccccc2)NC(=O)C2CC(=O)CCN2C(=O)C(Cc2ccc(N(C)C)cc2)N(C)C(=O)C2CCCN2C1=O` (stereo unspecified) (tested in a mixture with another compound) ({Picolinoyl(3-OH)}-T[Abu]P[ξNMePhe(4-NMe2)][ξPip(4-oxo)][Phg]; ester 1-C; configuration not given here), the growth in assay [1] is 46.9%; in assay [2], 38.3%; in [3] it was 55.4%; in assay [4], 58.6%; in assay [5], 27.6%; in assay [6] it was 79.8%. The results for the growth in [7], in assay [8] and in [9] were 20.7%, 64.2% and 70.6%, respectively.

Take `CN(C)c1ccc(S(=O)(=O)O)cc1`: the growth in [1] was 110%; in assay [2] it was 104%; in assay [3], 103%; in assay [4] it was 105%; in assay [5], 103%; in [6], 91.9%. Also, the values for the growth in assay [7], in assay [8] and in [9] were 107%, 91.2% and 107%, respectively.

For `CC(C)C(C#N)(C(C)C)C(C)C`, the growth in [1] is 111%; in [2] it was 114%; in [3] it was 92.9%; in assay [4], 104%; in assay [5], 115%; in [6] it was 98.1%. For the same compound, the growth in assay [7] is 103%; in assay [8] it was 104%; in assay [9] it was 96%.

For `CCCNC(=O)c1ccc(S(N)(=O)=O)cc1`, the growth is 109% in assay [1]; 107% in assay [2]; 113% in assay [3]; 101% in assay [4]; 107% in assay [5]; 103% in assay [6]. Besides, the growth in [7] was 127%; in [8], 97.8%; in assay [9] it was 110%.

`Cc1cc2ccccc2c(O)c1C#N`: the growth in assay [1] is 120%; in assay [2] it was 92.8%; in assay [3] it was 126%; in [4], 98.9%; in [5] it was 118%; in assay [6], 103%. Further, the growth is 116% in assay [7], 110% in [8] and 106% in assay [9].

For the compound `COC(=O)c1ccccc1Br`, the growth is 102% in assay [1]; 111% in [2]; 98.5% in assay [3]; 112% in assay [4]; 110% in assay [5]; 101% in assay [6]. For the same compound, the results for the growth in assay [7], in assay [8] and in assay [9] were 95.1%, 102% and 114%, respectively.

For `COc1cccc(/C=N/NC(=S)NC2CC3CCC2C3)c1O` (stereo unspecified), the growth in assay [1] was 56.6%; in [2], 39.3%; in assay [3] it was 35.9%; in assay [4], 55.4%; in [5], 51.5%; in [6], 63.3%. Moreover, the growth in assay [7] is 15.9%; in [8], 69.8%; in assay [9], 73.6%.

`N#Cc1ccc(NC(=O)Nc2cccc(C#N)c2)cc1`: the growth was 116% in assay [1]; 46.1% in assay [2]; 121% in [3]; 92.1% in assay [4]; 99.3% in [5]; 112% in assay [6]. Besides, the growth in [7] was 89.3%; in assay [8], 93.9%; in assay [9] it was 89.2%.

On to `CC1(C)OC(=O)C(c2ccsc2)C(=O)O1`, for which the growth in [1] was 107%; in assay [2] it was 107%; in assay [3], 112%; in assay [4], 111%; in assay [5] it was 107%; in [6] it was 99.6%. For the same compound, the figures for the growth in assay [7], in assay [8] and in [9] were 108%, 98.9% and 104%, respectively.

Consider `CCOc1ccc(I)cc1`, for which the growth in [1] is 105%; in [2], 119%; in assay [3], 108%; in [4], 102%; in [5], 107%; in [6] it was 96.4%. Also, the growth is 113% in assay [7], 97.8% in assay [8] and 104% in assay [9].

Turning to `COc1cc(/C=N\Nc2ccccc2)ccc1OC(=O)c1ccccc1`, the growth in [1] is 55.3%; in assay [2], 12%; in [3], 89.5%; in assay [4] it was 86.3%; in assay [5], 100%; in [6], 57.5%. Besides, the figures for the growth in assay [7], in assay [8] and in [9] were 50.5%, 24.4% and 81.8%, respectively.

In the case of `Cc1ccc(C(=O)c2ccccc2)c(C)c1`, the growth was 104% in [1]; 125% in [2]; 120% in [3]; 97.8% in [4]; 116% in assay [5]; 102% in [6]. For the same compound, the growth is 136% in [7], 98.9% in [8] and 112% in assay [9].

Source of the values: PubChem BioAssay (NCI).
